Reference: article PMC9838217, “Structure of SALL4 zinc finger domain reveals link between AT-rich DNA binding and Okihiro syndrome”
Substitutions are numbered along the chain they refer to.

Key:
Assay in all cases: HT-SELEX; high values mean tight binding
Conditions in all cases: protein: recombinant; vector His6-GST; dsDNA, one strand shown
SALL4 ZFC4 WT (HT-SELEX) = biological target: T1, SALL4 ZFC4 WT (HT-SELEX) (Mus musculus, UniProt Q8BX22 870-940)
T1 sequence: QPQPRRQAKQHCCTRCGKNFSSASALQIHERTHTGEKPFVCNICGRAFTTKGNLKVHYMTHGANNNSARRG
Summary of the method: (§1)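 DNA from a random library (1.5 µg in the first cycle, 200 ng afterwards) was incubated with purified recombinant mouse SALL4 zinc finger cluster 4, residues 870–940 (1 µg), for 10 min at room temperature in 100 µl buffer: 10 mM Tris–HCl pH 7.5, 50 mM NaCl, poly(dI-dC), DTT. Bound complexes were pulled down on Ni2+ beads, washed and PCR-amplified, and the selection was repeated for up to 6 cycles in triplicate. MiSeq reads were scanned for 6-mers, and binding signal is each canonical k-mer's read fraction as fold change over the initial random library.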

[1] = biological target: T2, SALL4 ZFC4 R900W (HT-SELEX) (Mus musculus, UniProt Q8BX22 870-940, R900W)
T2 sequence: T1 sequence with R31W
Summary of the method: as §1

[2] = biological target: T3, SALL4 ZFC4 G921D (HT-SELEX) (Mus musculus, UniProt Q8BX22 870-940, G921D)
T3 sequence: T1 sequence with G52D
Summary of the method: as §1

Sequence	binding signal (SALL4 ZFC4 WT (HT-SELEX))	binding signal [1]	binding signal [2]
TGTAAA	1.93 ± 0.102 fold-change vs cycle 0	1.92 ± 0.0908 fold-change vs cycle 0	1.7 ± 0.134 fold-change vs cycle 0
ATAGTA	2.1 ± 0.131 fold-change vs cycle 0	2.08 ± 0.149 fold-change vs cycle 0	1.83 ± 0.209 fold-change vs cycle 0
ACTTTC	1.28 ± 0.0405 fold-change vs cycle 0	1.42 ± 0.0806 fold-change vs cycle 0	1.37 ± 0.0709 fold-change vs cycle 0
TATGGA	1.65 ± 0.0906 fold-change vs cycle 0	1.46 ± 0.0813 fold-change vs cycle 0	1.37 ± 0.0965 fold-change vs cycle 0
TAAAAA	3.23 ± 0.33 fold-change vs cycle 0	2.2 ± 0.213 fold-change vs cycle 0	1.92 ± 0.229 fold-change vs cycle 0
GTGATA	1.42 ± 0.0582 fold-change vs cycle 0	1.47 ± 0.0649 fold-change vs cycle 0	1.39 ± 0.0928 fold-change vs cycle 0
ATCCTA	1.48 ± 0.0397 fold-change vs cycle 0	1.6 ± 0.0899 fold-change vs cycle 0	1.46 ± 0.117 fold-change vs cycle 0
CAGCAC	0.3 ± 0.0076 fold-change vs cycle 0	0.335 ± 0.0156 fold-change vs cycle 0	0.476 ± 0.0603 fold-change vs cycle 0
ATCATG	1.38 ± 0.03 fold-change vs cycle 0	1.48 ± 0.0158 fold-change vs cycle 0	1.4 ± 0.0239 fold-change vs cycle 0
AGTAAC	1.458 ± 0.009 fold-change vs cycle 0	1.62 ± 0.0372 fold-change vs cycle 0	1.49 ± 0.109 fold-change vs cycle 0
ATTGGA	1.3 ± 0.0815 fold-change vs cycle 0	1.36 ± 0.0818 fold-change vs cycle 0	1.33 ± 0.0804 fold-change vs cycle 0
AGACAT	1.29 ± 0.0778 fold-change vs cycle 0	1.45 ± 0.0615 fold-change vs cycle 0	1.37 ± 0.0528 fold-change vs cycle 0
AGACAC	0.683 ± 0.0462 fold-change vs cycle 0	0.821 ± 0.037 fold-change vs cycle 0	0.923 ± 0.0183 fold-change vs cycle 0
AGAACG	0.692 ± 0.0289 fold-change vs cycle 0	0.817 ± 0.046 fold-change vs cycle 0	0.844 ± 0.0513 fold-change vs cycle 0
AGAGTA	1.47 ± 0.0798 fold-change vs cycle 0	1.61 ± 0.0906 fold-change vs cycle 0	1.46 ± 0.121 fold-change vs cycle 0
CAGGTC	0.406 ± 0.041 fold-change vs cycle 0	0.487 ± 0.0258 fold-change vs cycle 0	0.603 ± 0.0536 fold-change vs cycle 0
GAATGA	1.42 ± 0.0437 fold-change vs cycle 0	1.57 ± 0.0566 fold-change vs cycle 0	1.43 ± 0.0639 fold-change vs cycle 0
TGTACA	1.21 ± 0.0321 fold-change vs cycle 0	1.32 ± 0.00394 fold-change vs cycle 0	1.26 ± 0.0338 fold-change vs cycle 0
GTTCTA	1.28 ± 0.0473 fold-change vs cycle 0	1.39 ± 0.0453 fold-change vs cycle 0	1.33 ± 0.108 fold-change vs cycle 0
CAATCA	1.31 ± 0.0592 fold-change vs cycle 0	1.41 ± 0.0553 fold-change vs cycle 0	1.4 ± 0.0622 fold-change vs cycle 0

Sequence	binding signal (SALL4 ZFC4 WT (HT-SELEX))	binding signal [1]	binding signal [2]
CGTAGC	0.305 ± 0.0314 fold-change vs cycle 0	0.356 ± 0.00868 fold-change vs cycle 0	0.479 ± 0.0718 fold-change vs cycle 0
GGACAA	0.637 ± 0.0222 fold-change vs cycle 0	0.742 ± 0.00957 fold-change vs cycle 0	0.828 ± 0.043 fold-change vs cycle 0
AACCCT	0.85 ± 0.042 fold-change vs cycle 0	0.958 ± 0.0297 fold-change vs cycle 0	0.971 ± 0.0387 fold-change vs cycle 0
CTCATC	0.898 ± 0.0192 fold-change vs cycle 0	1.04 ± 0.0368 fold-change vs cycle 0	1.06 ± 0.0243 fold-change vs cycle 0
CAAGAA	1.26 ± 0.0324 fold-change vs cycle 0	1.43 ± 0.0703 fold-change vs cycle 0	1.35 ± 0.104 fold-change vs cycle 0
AGTCTA	1.25 ± 0.0412 fold-change vs cycle 0	1.41 ± 0.0887 fold-change vs cycle 0	1.37 ± 0.0788 fold-change vs cycle 0
AGGTGG	0.487 ± 0.0135 fold-change vs cycle 0	0.556 ± 0.0106 fold-change vs cycle 0	0.647 ± 0.0454 fold-change vs cycle 0
CCCAAC	0.395 ± 0.0223 fold-change vs cycle 0	0.437 ± 0.0176 fold-change vs cycle 0	0.544 ± 0.0399 fold-change vs cycle 0
CAGACA	0.66 ± 0.0364 fold-change vs cycle 0	0.798 ± 0.012 fold-change vs cycle 0	0.862 ± 0.0574 fold-change vs cycle 0
AGTAAT	2.39 ± 0.144 fold-change vs cycle 0	2.3 ± 0.183 fold-change vs cycle 0	1.99 ± 0.219 fold-change vs cycle 0
GCTCCA	0.305 ± 0.0228 fold-change vs cycle 0	0.37 ± 0.0101 fold-change vs cycle 0	0.505 ± 0.0396 fold-change vs cycle 0
ACTTCT	1.44 ± 0.0317 fold-change vs cycle 0	1.64 ± 0.0808 fold-change vs cycle 0	1.45 ± 0.0874 fold-change vs cycle 0
CCTGCA	0.34 ± 0.0217 fold-change vs cycle 0	0.407 ± 0.0271 fold-change vs cycle 0	0.515 ± 0.0759 fold-change vs cycle 0
CACCAC	0.402 ± 0.0296 fold-change vs cycle 0	0.465 ± 0.0324 fold-change vs cycle 0	0.587 ± 0.0576 fold-change vs cycle 0
ATGCTA	1.28 ± 0.0551 fold-change vs cycle 0	1.34 ± 0.0761 fold-change vs cycle 0	1.31 ± 0.0688 fold-change vs cycle 0
GGTAAA	1.19 ± 0.0123 fold-change vs cycle 0	1.3 ± 0.0352 fold-change vs cycle 0	1.23 ± 0.0522 fold-change vs cycle 0
CTACTA	1.31 ± 0.0478 fold-change vs cycle 0	1.47 ± 0.0658 fold-change vs cycle 0	1.39 ± 0.0974 fold-change vs cycle 0
CTTTCA	1.3 ± 0.0524 fold-change vs cycle 0	1.47 ± 0.103 fold-change vs cycle 0	1.35 ± 0.102 fold-change vs cycle 0
ACAACC	0.707 ± 0.0139 fold-change vs cycle 0	0.814 ± 0.0173 fold-change vs cycle 0	0.875 ± 0.0311 fold-change vs cycle 0
AATGGC	0.467 ± 0.0217 fold-change vs cycle 0	0.534 ± 0.0101 fold-change vs cycle 0	0.662 ± 0.067 fold-change vs cycle 0

Sequence	binding signal (SALL4 ZFC4 WT (HT-SELEX))	binding signal [1]	binding signal [2]
AGAGCA	0.756 ± 0.0413 fold-change vs cycle 0	0.893 ± 0.0729 fold-change vs cycle 0	0.98 ± 0.0193 fold-change vs cycle 0
AGCTGA	0.687 ± 0.028 fold-change vs cycle 0	0.802 ± 0.0342 fold-change vs cycle 0	0.882 ± 0.0146 fold-change vs cycle 0
TCATAA	3.28 ± 0.256 fold-change vs cycle 0	2.06 ± 0.0751 fold-change vs cycle 0	1.84 ± 0.154 fold-change vs cycle 0
AAAACA	1.61 ± 0.0773 fold-change vs cycle 0	1.67 ± 0.055 fold-change vs cycle 0	1.55 ± 0.0435 fold-change vs cycle 0
CTAGAC	0.775 ± 0.0462 fold-change vs cycle 0	0.888 ± 0.0389 fold-change vs cycle 0	0.932 ± 0.00894 fold-change vs cycle 0
ACTTTG	1.14 ± 0.054 fold-change vs cycle 0	1.27 ± 0.0366 fold-change vs cycle 0	1.24 ± 0.052 fold-change vs cycle 0
AAAAGA	1.8 ± 0.0481 fold-change vs cycle 0	1.94 ± 0.106 fold-change vs cycle 0	1.7 ± 0.125 fold-change vs cycle 0
AGGTCG	0.312 ± 0.0215 fold-change vs cycle 0	0.372 ± 0.0129 fold-change vs cycle 0	0.511 ± 0.0677 fold-change vs cycle 0
AATAGA	2.12 ± 0.0946 fold-change vs cycle 0	2.06 ± 0.0912 fold-change vs cycle 0	1.79 ± 0.161 fold-change vs cycle 0
ACTGCA	0.647 ± 0.0528 fold-change vs cycle 0	0.7299 ± 0.00625 fold-change vs cycle 0	0.797 ± 0.0181 fold-change vs cycle 0
GATTGC	0.641 ± 0.0324 fold-change vs cycle 0	0.711 ± 0.00883 fold-change vs cycle 0	0.817 ± 0.0343 fold-change vs cycle 0
CCAAGA	0.78 ± 0.0182 fold-change vs cycle 0	0.888 ± 0.03 fold-change vs cycle 0	0.931 ± 0.0131 fold-change vs cycle 0
CTCGGA	0.396 ± 0.0242 fold-change vs cycle 0	0.468 ± 0.0145 fold-change vs cycle 0	0.589 ± 0.0706 fold-change vs cycle 0
ATGTCG	0.521 ± 0.0491 fold-change vs cycle 0	0.603 ± 0.00997 fold-change vs cycle 0	0.73 ± 0.0508 fold-change vs cycle 0
TAATAA	5.02 ± 0.619 fold-change vs cycle 0	2.78 ± 0.312 fold-change vs cycle 0	2.32 ± 0.357 fold-change vs cycle 0
CTAGAA	1.25 ± 0.0695 fold-change vs cycle 0	1.37 ± 0.0276 fold-change vs cycle 0	1.3 ± 0.11 fold-change vs cycle 0
CCACTA	0.774 ± 0.0352 fold-change vs cycle 0	0.855 ± 0.0167 fold-change vs cycle 0	0.895 ± 0.0113 fold-change vs cycle 0
ACGGAG	0.414 ± 0.0316 fold-change vs cycle 0	0.522 ± 0.0321 fold-change vs cycle 0	0.609 ± 0.0699 fold-change vs cycle 0
ATTACG	1.22 ± 0.102 fold-change vs cycle 0	1.27 ± 0.0629 fold-change vs cycle 0	1.23 ± 0.0609 fold-change vs cycle 0
CCTGTC	0.437 ± 0.00717 fold-change vs cycle 0	0.533 ± 0.0129 fold-change vs cycle 0	0.619 ± 0.0538 fold-change vs cycle 0
